A number with no mark means an inactive call. Calls of active or inactive are those of the source. Calls follow the shape of the dose curve; as a rule, active = well fitted cell-killing curve with a large enough effect; inconclusive = small, poorly fitted or top-dose-only effect; inactive = flat fitted curve, though single readings scatter.
Assay: Cell Viability - LYMP1-003 - Assay at 24 hr (AID 963)
Details: LYMP1-003 lymphoblastoid cell viability; series mostly up to 92.2 µM; viability change, negative = cytotoxic: at the top concentration
From the text: NIH Chemical Genomics Center [NCGC]
NIH Molecular Libraries Screening Centers Network [MLSCN]
National Institutes of Environmental Health Sciences [NIEHS]
National Toxicology Program [NTP]
We have developed a 1536-well cell-based assay for quantitative high throughput screening (qHTS) against a number of cell lines to determine in vitro cytotoxicity of small molecules. This particular assay uses a human lymphoblastoid cell line (LYMP1-003) purchased from Coriell Institute for Medical Research.
NCGC Assay Protocol Summary:
The CellTiter-Glo luminescent cell viability assay (Promega) is a homogeneous method to measure the number of viable cells in culture. The end point readout of this assay is based on quantitation of intracellular ATP, an indicator of metabolic activity, using the luciferase reaction. Luciferase catalyzes the oxidation of beetle Luciferin to oxyluciferin and light in the presence of ATP. The luminescent signal is proportional to amount of ATP present.
Using the CellTiter-Glo luminescent cell viability assay, the amount of cellular ATP was measured in the lymphoblastoid cell line with complete culture medium following compound treatment for 24 hours. The assay was performed in opaque white Kalypsys 1536-well plates. In the screen, tetraoctylammonium bromide was used as positive control. Library compounds were measured for their ability to cause acute toxicity in the cell line, as reflected by a decrease in intracellular ATP levels, in a concentration-dependent manner. […] AC50 values were determined from concentration-response data modeled with the standard Hill equation.
qHTS protocol for CellTiter Glo lymphoblastoid cellular assay
[Step] [Parameter] [Value] [Description]
1. Reagent; 5 uL; 2500 lymphoblastoid cells/well
2. Time; 5 hr; 37 C incubation
4. Controls; 23 nL; Tetraoctylammonium bromide 6.4pM to 92 uM
5. Time; 24 hr; 37 C incubation
6. Reagent; 5 uL; CellTiter Glo reagent
7. Time; 30 min; Room Temperature
8. Detection; Luminescence; Viewlux plate reader
Keywords: cell viability, cytotoxicity, lymphoblastoid cell line, luminescence, NTPHTS, NTPHTS_NCGC, NIEHS, DSSTox, MLSMR, MLSCN, NIH Roadmap, qHTS, NCGC
Potency is read from the fitted curve at half-maximal effect.

| Structure (SMILES) | viability change, negative = cytotoxic [%] | Potency |
| --- | --- | --- |
| C1=CC2C3C=CC(C3)C2C1 (stereo unspecified) | -7.26 | – |
| CC(=O)OC/C=C(C)/C=C/C=C(C)/C=C/C1=C(C)CCCC1(C)C | -14.9 | – |
| Cc1cc(C(C)(C)C)c(O)c(C(C)(C)C)c1 | -1.07 | – |
| Nc1cccc2c(N)cccc12 | -11 | – |
| CC(C)(c1ccc(O)cc1)c1ccc(O)cc1 | – | inactive |
| Oc1ccccc1 | 5.25 | – |
| Nc1ccc(O)cc1 | – | 50.1 µM (active) |
| Brc1ccccc1-c1ccccc1 | 3.39 | – |
| CC(C)(C)c1ccc(O)c(O)c1 | -21.5 | – |
| CCCCC(CC)COC(=O)c1ccccc1C(=O)O (stereo unspecified) | -6.04 | – |
| CCCC(=O)c1cc(O)c(O)cc1O | -7.52 | – |
| CCCCCCCCCCCCCCCC[n+]1ccccc1 | – | 20 µM (active) |
| O=C(NO)c1ccccc1 | -6.09 | – |
| CC(C)C(C)(C)C(C)(C)C(C)(C)S | -2.38 | – |
| OCc1c[nH]c2ccccc12 | -1.06 | – |
| Cc1ccc(O)cc1 | -8.63 | – |
| Nc1c2ccccc2nc2ccccc12 | – | 25.1 µM (active) |
| c1ccc2occc2c1 | -2.66 | – |
| O=C(Oc1ccccc1)c1ccccc1O | 0.0014 | – |
| O=C(c1ccccc1)c1ccccc1 | 1.02 | – |
| COc1cc(C=O)ccc1O | -0.356 | – |

— PubChem BioAssay (NCATS)
